# Screens deposited in PubChem by National Center for Advancing Translational Sciences (NCATS).
# SNCA viab count: cell viability loss counter-screen; HEK-293-SNCA-luc viability, GF-AFC fluorescence, 24 h; Potency, µM (top dose mostly 57.1 µM), for the others: at the top dose activity change, negative = cytotoxicity, most hits filed as cytotoxic; hit rate 0.12% among 150,000; AID 1671193;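 further: 0% = DMSO-treated cells and -100% = medium-only wells without cells; nearly all actives have a fitted effect of over 30% in size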
#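 HEK-293-SNCA-luc cells (1500/well) plated 24 h, then exposed 24 h to a dilution series; GF-AFC added 30 min at 37C, fluorescence 405/540 nm; normalised to medium-only and DMSO wells, Hill fit.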
# NIH3T3 tox: kills NIH 3T3 cells | NIH 3T3 viability, CellTiter-Glo ATP luminescence, 48-72 h | Potency, µM (titrated, usually from 96.7 µM), for the others: at the highest dose activity change, negative = cytotoxicity, usual class: inhibitors | hit rate 4.3% among 94,000; further: nearly all actives have a fitted effect of over 55% in size
#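 First NIH 3T3 cells are plated at 400 cells/well; next compound is pinned in; then plates incubate 48 or 72 hr at 37 °C; finally CellTiter-Glo is added and luminescence read after 10 min.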
# HEK cytotox: kills HEK 293 cells | hit rate 6.6% among 94,000 | AID 1345083 | Potency, µM (titrated, usually from 115 µM), inactives show at the highest dose activity change, negative = cytotoxicity, usual class: inhibitors | HEK 293 viability, ATP luminescence (CellTiter-Glo), 48-72 h; further: nearly all actives have a fitted effect of over 60% in size
#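 CellTiter-Glo luminescence (cellular ATP) was read after 48 or 72 hr of compound exposure at 37 degree Celsius. Cells were HEK 293 plated at 250 cells/well.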
# SNCA expr inhib: SNCA gene expression inhibition; hit rate 0.17% among 140,000; Potency, µM (series often up to 57.2 µM), for the others: at the highest dose activity change, negative = inhibition, most hits filed as inhibitors; HEK-293 SNCA-luciferase knock-in, luminescence, 24 h;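 further: plate controls were DMSO cells for no effect and cell-free wells for full effect; nearly all actives have a fitted effect of over 45% in size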
# Luciferase inh: inhibitors of firefly (Photinus pyralis) luciferase. P08659. purified P. pyralis luciferase, luminescence, biochemical. hit rate 2.5% among 76,000. Potency, µM (top dose mostly 115 µM), actives largely listed as inhibitors; further: nearly all actives have a fitted effect of over 65% in size
#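 Purified 10nM P. pyralis luciferase with 10uM D-luciferin and 10uM ATP in 50mM Tris acetate pH 7.5, 10mM Mg acetate, 0.01% Tween-20, 0.05% BSA. qHTS titration; luminescence read by CCD imager.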
# NPR1 antag: blocks ANP-stimulated signaling of human Npr1 receptor; hit rate 1.6% among 76,000; AID 1347048; Potency, µM (series often up to 46.3 µM), inactives show at the top dose activity change, negative = inhibition, hits mostly inhibitors; HEK293 hNpr1 GloSensor cGMP, ANP-stimulated luminescence; calls by dose curve; further: nearly all actives have a fitted effect of over 60% in size
# Target sequence (P16066 whole entry, looked up): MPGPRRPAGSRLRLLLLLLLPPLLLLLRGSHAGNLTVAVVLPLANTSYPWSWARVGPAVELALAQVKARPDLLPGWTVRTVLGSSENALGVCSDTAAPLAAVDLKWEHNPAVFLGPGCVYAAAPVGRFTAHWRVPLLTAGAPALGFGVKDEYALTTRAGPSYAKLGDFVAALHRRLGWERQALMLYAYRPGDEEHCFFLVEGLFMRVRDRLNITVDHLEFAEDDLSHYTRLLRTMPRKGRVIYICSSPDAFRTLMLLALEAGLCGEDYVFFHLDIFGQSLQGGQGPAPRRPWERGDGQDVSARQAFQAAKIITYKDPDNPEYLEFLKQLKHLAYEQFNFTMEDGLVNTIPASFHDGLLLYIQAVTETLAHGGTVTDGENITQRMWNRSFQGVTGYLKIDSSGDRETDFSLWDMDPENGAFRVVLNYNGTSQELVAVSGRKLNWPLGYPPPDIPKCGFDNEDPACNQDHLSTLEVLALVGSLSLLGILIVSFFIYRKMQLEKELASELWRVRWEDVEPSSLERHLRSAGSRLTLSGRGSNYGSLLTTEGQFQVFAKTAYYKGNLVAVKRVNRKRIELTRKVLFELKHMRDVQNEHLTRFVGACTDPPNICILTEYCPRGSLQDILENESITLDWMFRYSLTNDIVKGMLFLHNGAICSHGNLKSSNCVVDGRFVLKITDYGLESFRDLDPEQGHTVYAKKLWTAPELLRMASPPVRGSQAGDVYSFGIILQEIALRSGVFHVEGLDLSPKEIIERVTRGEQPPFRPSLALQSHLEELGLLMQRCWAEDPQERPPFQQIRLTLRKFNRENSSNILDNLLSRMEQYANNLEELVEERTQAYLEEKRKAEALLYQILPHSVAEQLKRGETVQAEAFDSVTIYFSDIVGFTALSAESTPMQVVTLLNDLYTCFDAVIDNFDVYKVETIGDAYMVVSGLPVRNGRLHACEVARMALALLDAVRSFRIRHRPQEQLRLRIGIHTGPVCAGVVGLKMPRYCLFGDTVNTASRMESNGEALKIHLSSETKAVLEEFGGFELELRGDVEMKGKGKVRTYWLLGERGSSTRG
#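 Compound pre-incubated 30 min at room temperature on GloSensor-loaded HEK293 cells stably carrying hNpr1 and the pGS-40F cGMP biosensor. Stimulation uses hNppA at 0.1 nM final; luminescence is taken at baseline and 20 min post-agonist.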
# Active calls of the source: *; i = inactive; ? = inconclusive; nt = not tested or not shown; ! = a repeat was not active; [ ] = another dose, or the depositor's remark. Compounds with a hit are over-represented: about 7.4% of the library has one in this group of screens. Unless noted, the call rests on the fitted dose curve; in most records, active means well fitted curve in the direction sought with a large enough effect; inconclusive means small, poorly fitted or top-dose-only effect, or another doubt; inactive means no such curve, though single readings can be large; an effect the other way counts as inactive or inconclusive. Unless noted, on the % scale 0 is the no-effect control and ±100 the full control effect; potency means the concentration at half of the fitted maximal effect.
SMILES,SNCA viab count,NIH3T3 tox,HEK cytotox,SNCA expr inhib,Luciferase inh,NPR1 antag
O=C(NC1CCN(c2cc(-c3cccs3)[nH]n2)CC1)c1cccc(Cl)c1,-23%,?,45µM*,-26%,i,0%
COc1ccc(CNC(=O)C2CCCN(c3nccc(Nc4ccc(OC)cc4)n3)C2)cc1 (stereo not given),?,?,28µM*,?,nt,nt
CN1Cc2c(cc(N3CCOCC3)nc2-c2cccc(C(F)(F)F)c2)C1=O,9%[87.6 µM],5.6µM*,-40%[172 µM],5%[87.6 µM],i,-17%[70.6 µM]
COc1cccc(-c2ccc(C(=O)NCCNC(=O)Cc3ccc(F)cc3)cc2)c1,nt,?,89µM*,nt,nt,nt
COc1ccc2c(C)c(C(=O)N(C)Cc3csc(C(C)C)n3)oc2c1,6%,?,45µM*,3%,i,1%
O=C1NC2(CCCN(Cc3ccccc3C(F)(F)F)C2)Oc2ccccc21 (stereo not given),1%,?,45µM*,-25%,i,-7%
CN1Cc2ccc(NCc3ccccc3)nc2C(C)(C(=O)NCc2ccccc2)C1 (stereo not given),-20%[87.6 µM],?,?,-10%[87.6 µM],i,-18%[70.6 µM]
O=C(NC1COC1)c1ccc2c(c1)C1(CCN(CC3CC3)C1)CN2Cc1ccccc1 (stereo not given),-2%[87.6 µM],-25%[138 µM],?,1%[87.6 µM],i,3%[70.6 µM]
COc1ccccc1-c1cc(-c2ccncc2)c2cncn2c1,-1%[87.6 µM],11µM*,89µM*,?,i,-23%[70.6 µM]
Cc1nn2c(c1-c1ccccc1[S+](C)(=O)[O-])N(Cc1ccccc1)CCC2,-7%[87.6 µM],10µM*,?,-6%[87.6 µM],i,-2%[70.6 µM]
COCC(C)NC(=O)c1csc2nc(-c3cccc(C(F)(F)F)c3)cn12 (stereo not given),0%,?,?,6%,i,-2%
COc1cccc(N2C(=O)NC(=NC3CCCCC3)C23CCCN([S+](=O)([O-])c2cccc(OC)c2)C3)c1 (stereo not given),-3%,-21%,-20%,-7%,nt,nt
O=S(=O)(c1ccc(F)cc1)N1CCC(Oc2ccc(-c3noc(C4CC4)n3)cc2)C1 (stereo not given),0%,?,28µM*,-23%,i,?
O=C(c1ccc(Br)o1)N1CCCN(c2cc(-c3ccc(Cl)cc3)[nH]n2)CC1,4%,40µM*,?,-16%,i,?
COc1ccc(CO[C@H]2COCCN(c3nc4ccccc4o3)C2)cc1,2%[87.6 µM],-20%[174 µM],?,-4%[87.6 µM],i,-1%[70.6 µM]
CSc1ccc(C(=O)N2CC(=O)N(Cc3ccc(C)cc3)CC(O)C2)cc1 (stereo not given),nt,?,-21%,nt,nt,nt
O=C(Cc1ccsc1)N1CCC2(CC1)CC(N1CCCCC1)CCO2 (stereo not given),2%,i,2%,10%,i,12%
O=c1cc(N2CCOCC2)oc2c(-c3ccccc3Oc3ccccc3)nccc12,?,?,?,25%[87.6 µM],i,-2%[70.6 µM]
COc1ccc(Cn2c(=O)c(C(=O)N3CCN(C(=O)C(C)(C)C)CC3)nc3cccnc32)cc1,nt,-33%,-13%,nt,nt,nt
COc1cccc(-c2cc(C3CCN(C(=O)NCCc4ccccc4)CC3)[nH]n2)c1,0%,-4%,?,0%,i,-19%
CCCC(=O)N1Cc2ccccc2CC2(CCN(Cc3ccccn3)C2)C1 (stereo not given),-7%,-34%,-45%,-21%,nt,nt
Oc1cccc(Nc2cnc3ccc(-c4ccc(F)cc4)nn23)c1,-5%[87.6 µM],?,?,57%[87.6 µM],20µM*,-18%[70.6 µM]
O=C(c1ccc(F)c(F)c1)N1CCN(c2cc(-c3ccc(Cl)cc3)[nH]n2)CC1,3%,35µM*,?,-15%,i,?
Cc1nc(CN2C[C@H](C(=O)N3CCN(CCO)CC3)C[C@@H]2c2ccc(F)cc2)cs1,-1%[87.6 µM],?,-14%[172 µM],3%[87.6 µM],i,nt
COC[C@@H]1CN(Cc2ccc(OC)cc2OC)C[C@H]1c1nc(C)no1,12%,-13%,?,6%,i,3%
SMILES,SNCA viab count,NIH3T3 tox,HEK cytotox,SNCA expr inhib,Luciferase inh,NPR1 antag
CCOc1ccccc1NC(=O)N1CC[C@H]2COC(=O)N(Cc3ccccc3)[C@H]2C1,4%,-13%,-5%,20%,nt,nt
CCCNC(=O)N1CCC2(CCC2NC(=O)COC)CC1 (stereo not given),3%,-1%,-28%,-17%,i,2%
CC1CCCC(C)N1C(=O)c1ccc2nc(-c3ccncc3)oc2c1 (stereo not given),-4%[87.6 µM],-29%[138 µM],71µM*,27%[87.6 µM],nt,nt
Fc1ccc2nc([C@H]3CCN(C4CCC4)C3)[nH]c2c1,-3%[87.6 µM],?,?,-29%[87.6 µM],5µM*,40µM*
Cn1c2c(c3ccccc31)CN(C(=O)NC1CCCCC1)CC2,-1%,32µM*,45µM*,1%,i,-7%
O=C(c1cc(F)cc(F)c1)N1CCC(Cc2nc(-c3ccc(F)cc3)no2)CC1,-2%,?,?,?,i,?
O=C(Cn1c(=O)n(-c2ccc(Cl)cc2)c(=O)c2c3c(sc21)CCC3)c1ccc(F)cc1,4%,nt,nt,20µM*,nt,nt
COc1cccc(Cl)c1-c1nccc2c(=O)cc(N(C)C)oc12,7%[87.6 µM],50µM*,?,?,i,-3%[70.6 µM]
O=C(N[C@H]1CCN2C(=O)c3cc(-c4ccc(Cl)cc4)ccc3NC(=O)[C@H]12)c1cnccn1,-5%,?,79µM*,-19%,i,0%
